Reference: PubChem BioAssay (NCATS)
Where “and” joins values, the source holds several entries; their conditions need not be identical. Equal values may be shown once. Records with an inconclusive call do not appear. Entries that show only a call come without a potency. Some compounds were tested as several samples or in several runs, with calls that do not always agree. Calls of active or inactive are those of the source. Unless noted, calls come from the whole dose curve; as a rule, active = well fitted curve in the direction sought with a large enough effect; inconclusive = small, poorly fitted or top-dose-only effect, or another doubt; inactive = no such curve, though single readings can be large; an effect the other way counts as inactive or inconclusive.

Experiments:
[1] = AP1 Signaling Pathway (AID 357; active = well fitted curve in either direction with a large enough effect, not every such curve was filed as active;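 note: ME-180 reporter cells stimulated with EGF at its EC50 level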)
Summary of the method: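 Cells are seeded overnight, exposed to compound titrations and an EC50 level of EGF for 5 hours at 37 °C, then loaded with CCF4 dye for 2.5 hours. Beta-lactamase activity under the AP-1 element is read as a blue/green ratio.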

[2] = target: Cytochrome P450 1A2 (Homo sapiens) (UniProt P05177); test: p450-cyp1a2 (AID 410; calls by dose curve; note: potency is the fitted concentration of half-maximal effect)
Chain of Cytochrome P450 1A2 (Homo sapiens) (P05177 whole entry, looked up): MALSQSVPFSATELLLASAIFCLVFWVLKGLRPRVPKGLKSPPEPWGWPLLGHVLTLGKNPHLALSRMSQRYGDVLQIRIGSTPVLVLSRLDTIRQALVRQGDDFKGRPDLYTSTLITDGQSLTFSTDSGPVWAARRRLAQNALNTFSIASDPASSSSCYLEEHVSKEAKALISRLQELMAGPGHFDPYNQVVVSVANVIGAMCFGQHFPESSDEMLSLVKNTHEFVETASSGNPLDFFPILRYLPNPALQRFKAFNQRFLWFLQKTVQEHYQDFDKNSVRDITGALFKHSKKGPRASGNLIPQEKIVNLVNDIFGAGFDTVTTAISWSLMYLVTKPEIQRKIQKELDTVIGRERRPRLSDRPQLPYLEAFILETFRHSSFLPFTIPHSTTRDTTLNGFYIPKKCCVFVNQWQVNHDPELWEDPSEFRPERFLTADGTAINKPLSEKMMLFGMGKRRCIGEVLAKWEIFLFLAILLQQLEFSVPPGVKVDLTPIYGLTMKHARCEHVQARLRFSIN
Summary of the method: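 Luminescent demethylation readout: Luciferin-ME (100uM, equal to Km) turned over by 20nM CYP1A2 for 60 min at room temperature after NADPH regeneration addition, following 10 min compound preincubation. Normalization used 57 uM furafylline as full inhibition.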

[3] = NFAT Signaling Pathway (AID 444; active = well fitted curve in either direction with a large enough effect, not every such curve was filed as active;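 note: carbachol stimulus at about its EC50 of 1 µM final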); settings: Jurkat NFAT-bla M1, carbachol, beta-lactamase ratio, 5 h
Summary of the method: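 Read-out: CCF4 FRET ratio (460 nm/530 nm) after 1 h RT dye loading, used for %activity and AC50 from titration series. Cells: Jurkat NFAT-β-lactamase/M1 line, treated with compound plus 1 uM carbachol for 5 h, 37 °C.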

[4] = target: Cytochrome P450 3A4 (Homo sapiens) (UniProt P08684); test: qHTS Assay for Inhibitors and Substrates of Cytochrome P450 3A4 (AID 884); note: nearly all actives have a fitted effect of over 50% in size; note: potency is the fitted concentration of half-maximal effect
Chain of Cytochrome P450 3A4 (Homo sapiens) (P08684 whole entry, looked up): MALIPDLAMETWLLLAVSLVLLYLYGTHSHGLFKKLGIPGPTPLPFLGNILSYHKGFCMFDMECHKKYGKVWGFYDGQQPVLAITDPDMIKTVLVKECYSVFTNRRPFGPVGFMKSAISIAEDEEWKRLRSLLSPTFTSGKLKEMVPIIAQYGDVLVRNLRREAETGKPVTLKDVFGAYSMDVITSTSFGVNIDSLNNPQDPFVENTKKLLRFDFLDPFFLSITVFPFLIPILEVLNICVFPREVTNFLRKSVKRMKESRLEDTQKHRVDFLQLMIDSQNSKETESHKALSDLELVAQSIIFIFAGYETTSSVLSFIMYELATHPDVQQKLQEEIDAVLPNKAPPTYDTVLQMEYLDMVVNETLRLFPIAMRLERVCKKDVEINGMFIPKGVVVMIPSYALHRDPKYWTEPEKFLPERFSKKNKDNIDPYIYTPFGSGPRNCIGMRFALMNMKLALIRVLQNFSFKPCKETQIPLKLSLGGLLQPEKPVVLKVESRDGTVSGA
Summary of the method: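 Luminescent readout of luciferin produced by CYP3A4 (20 nM) dealkylation of Luciferin-PPXE, 25 uM (its KM). NADPH-driven reaction ran 60 min at RT after 10 min compound preincubation; data scaled to 57 uM ketoconazole as 100% inhibition.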

[5] = target: Cytochrome P450 2D6 (Homo sapiens) (UniProt P10635); test: qHTS Assay for Inhibitors and Substrates of Cytochrome P450 2D6 (AID 891); note: nearly all actives have a fitted effect of over 60% in size; note: potency is the fitted concentration of half-maximal effect;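 for activity change, negative = inhibition: luciferin methyl ether substrate demethylated by CYP2D6 with NADPH regeneration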
Chain of Cytochrome P450 2D6 (Homo sapiens) (P10635 whole entry, looked up): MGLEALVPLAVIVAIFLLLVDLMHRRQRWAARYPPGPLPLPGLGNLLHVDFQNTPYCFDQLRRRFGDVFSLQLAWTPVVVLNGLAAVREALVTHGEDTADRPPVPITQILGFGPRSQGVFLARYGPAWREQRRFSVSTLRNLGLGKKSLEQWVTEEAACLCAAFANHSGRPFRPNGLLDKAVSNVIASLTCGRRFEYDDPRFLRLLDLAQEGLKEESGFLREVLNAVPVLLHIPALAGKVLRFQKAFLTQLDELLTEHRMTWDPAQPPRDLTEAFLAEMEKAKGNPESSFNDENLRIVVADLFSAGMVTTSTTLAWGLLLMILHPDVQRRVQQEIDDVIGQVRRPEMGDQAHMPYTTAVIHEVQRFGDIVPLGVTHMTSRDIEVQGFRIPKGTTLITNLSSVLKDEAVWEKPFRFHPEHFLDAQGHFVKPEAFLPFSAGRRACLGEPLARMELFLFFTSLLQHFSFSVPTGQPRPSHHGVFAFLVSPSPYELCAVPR
Summary of the method: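 Luminescent read-out of luciferin formed by 5 nM human CYP2D6 demethylating 30 uM Luciferin-ME EGE (Km level) over 60 min at room temperature after NADPH regeneration addition. Data normalized to full inhibition by 1.43 uM quinidine.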

[6] = target: Cytochrome P450 3A4 (Homo sapiens) (UniProt P08684); test: qHTS Assay for Activators of Cytochrome P450 3A4 (AID 885); note: nearly all actives have a fitted effect of over 65% in size
Summary of the method: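 Human CYP3A4 dealkylates Luciferin-PPXE to luciferin, which luciferase detection converts to light. Substrate was at its KM (25uM), buffer 200mM KPO4, reaction 60 min at RT.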

Structure (SMILES): CN1C(=O)CCS(=O)(=O)[C@H]1c1ccc(Cl)cc1
- outcome [1]: inactive
- Potency [2]: inactive
- activity change, negative = inhibition ([3]; at 38 µM (top of the series)): 2.77% (inactive)
- Potency [4]: inactive
- Potency [5]: inactive

Structure (SMILES): C(=C/c1ccccc1)/CN1CCN(CCOC(c2ccccc2)c2ccccc2)CC1
- Potency [2]: 20 µM (active)
- Potency [5]: 5.01 µM (active)

Structure (SMILES): Oc1ccc2c3c1O[C@H]1c4oc5ccccc5c4C[C@]4(O)[C@H](C2)N(CC2CC2)CC[C@@]314
- outcome [1]: inactive
- Potency [2]: inactive
- activity change, negative = inhibition ([3]; at 38 µM (top of the series)): -24.9% (inactive)
- Potency [6]: inactive
- Potency [5]: 1.26 µM (active)

Structure (SMILES): N[C@H](C(=O)O)c1cc(=O)[nH]o1
- outcome [1]: inactive
- Potency [2]: inactive
- activity change, negative = inhibition ([3]; at 38 µM (top of the series)): 2.26% (inactive)
- Potency [4]: inactive
- Potency [5]: inactive

Structure (SMILES): C=CCN1CC[C@]23c4c5ccc(O)c4O[C@@H]2C(=O)CC[C@]3(O)[C@H]1C5
- outcome [1]: inactive
- activity change, negative = inhibition ([3]; at 17.2 µM (top of the series)): -9.64% (inactive)

Structure (SMILES): N#CC(C#N)=NNc1ccc(OC(F)(F)F)cc1
- Potency [4]: 5.01 µM (active)
- Potency [6]: inactive

Structure (SMILES): NC(N)=Nc1ccc2[nH]c3c(c2c1)C[C@]1(O)[C@@H]2Cc4ccc(O)c5c4[C@]1(CCN2CC1CC1)[C@@H]3O5
- Potency [2]: inactive

Structure (SMILES): NC[C@H](CC(=O)O)c1ccc(Cl)cc1
- Potency [5]: 0.794 µM (active)

Structure (SMILES): Oc1ccc2c3c1O[C@H]1c4[nH]c5ccccc5c4C[C@]4(O)[C@H](C2)N(CC2CC2)CC[C@@]314
- outcome [1]: inactive
- Potency [2]: inactive and 39.8 µM (active)
- activity change, negative = inhibition ([3]; at 38 µM (top of the series)): 3.02% (inactive)
- Potency [6]: inactive
- Potency [5]: 2.51 µM (active) and 631 nM (active)

Structure (SMILES): CCOC(=O)c1ncn2c1CN(C)C(=O)c1cc(N=[N+]=[N-])ccc1-2
- Potency [4]: inactive

Structure (SMILES): CCNC(=O)[C@@H]1O[C@@H](n2cnc3c(N)ncnc32)[C@H](O)[C@H]1O
- Potency [2]: inactive

Structure (SMILES): CN1[C@@H]2CC[C@H]1CC(OC(=O)N1Cc3ccccc3NC1=O)C2 (some centres not stated)
- Potency [4]: inactive

Structure (SMILES): C=C(C)[C@H]1CN[C@H](C(=O)O)[C@@H]1CC(=O)O
- Potency [2]: inactive
- Potency [4]: inactive

Structure (SMILES): C=CCN1C[C@H](C)N([C@@H](c2ccccc2)c2ccc(C(=O)N(CC)CC)cc2)C[C@H]1C
- Potency [6]: inactive

Structure (SMILES): N[C@H](Cc1o[nH]c(=O)c1Cl)C(=O)O
- Potency [2]: inactive
- Potency [5]: 0.158 µM (active)

Structure (SMILES): Cc1o[nH]c(=O)c1C[C@@H](N)C(=O)O
- Potency [2]: inactive

Structure (SMILES): NC[C@@H](CC(=O)O)c1ccc(Cl)cc1
- outcome [1]: inactive
- Potency [2]: inactive
- activity change, negative = inhibition ([3]; at 17.2 µM (top of the series)): -1.76% (inactive)
- activity change, negative = inhibition ([3]; at 38 µM (top of the series)): -6.39% (inactive)
- Potency [5]: inactive

Structure (SMILES): N[C@@H](Cn1ccc(=O)n(Cc2ccc(C(=O)O)cc2)c1=O)C(=O)O
- Potency [2]: inactive

Structure (SMILES): C=CCN1CC[C@@]23c4c5ccc(O)c4O[C@H]2/C(=N\N=C2/CC[C@@]4(O)[C@H]6Cc7ccc(O)c8c7[C@@]4(CCN6CC=C)[C@@H]2O8)CC[C@]3(O)[C@@H]1C5
- outcome [1]: inactive
- Potency [2]: inactive
- activity change, negative = inhibition ([3]; at 38 µM (top of the series)): -21.2% (inactive)
- Potency [6]: inactive
